Results filed as inconclusive are left out. Activity calls are given as the source filed them. Calls come from the whole dose curve; as a rule, active = well fitted curve in the direction sought with a large enough effect; inconclusive = small, poorly fitted or top-dose-only effect, or another doubt; inactive = no such curve, though single readings can be large; an effect the other way counts as inactive or inconclusive.
Assays:
[1] = system: Zika virus NS2B-NS3 protease (linked construct); assay: Primary screen NINDS Rhodamine qHTS for Zika virus inhibitors (AID 1347160); note: nearly all actives have a fitted effect of over 55% in size; note: potency is the fitted concentration of half-maximal effect
Summary of the method: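 Enzyme (25 nM, linked NS2B-NS3) was preincubated 15 min with compound in 10 mM Tris-HCl pH 8.0, 0.01% Tween 20. Rhodamine110 substrate (1.5 microM) was then added and fluorescence read at start and after 15 min.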

[2] = HPAF-II Cancer Cell Toxicity qHTS against the NCATS CANVASS Library (AID 1347346); note: nearly all actives have a fitted effect of over 55% in size; note: potency is the fitted concentration of half-maximal effect
Summary of the method: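 1000 HPAF-II cells/well; 4 h pre-incubation; 11-pnt compound titration; 72 h, 37 degrees C/5% CO2; CellTiter-Glo, 15 min RT; luminescence read.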

[3] = U-118MG Cancer Cell Toxicity qHTS against the NCATS CANVASS Library (AID 1347351); note: potency is the fitted concentration of half-maximal effect
Summary of the method: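 Viability was assessed by adding CellTiter-Glo reagent to treated cultures and reading luminescence after 15min at room temperature. Treatment lasted 72 h at 37 degrees C/5% CO2, using an 11-point series on 1000 cells/well.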

[4] = COV-362 Cancer Cell Toxicity qHTS against the NCATS CANVASS Library (AID 1347352); note: series mostly up to about 38 µM
Summary of the method: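 1000 cells/well, 4 h pre-incubation 37 °C/5% CO2; 11-pnt titration; 72 h; CellTiter-Glo 15 min RT, luminescence.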

[5] = HPAF-II 24hr Apoptosis Induction qHTS against the NCATS CANVASS Library (AID 1347356)
Summary of the method: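 500 HPAF-II cells/well; compounds in 11-pnt qHTS; 24 h, 37 C/5% CO2; Caspase-Glo 3/7 added, 15 min RT dark; luminescence read. Doxorubicin control.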

[6] = HEK293 18hr Apoptosis Induction qHTS against the NCATS CANVASS Library (AID 1347357)
Summary of the method: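 Caspase-Glo 3/7 luminescence (15 min, room temperature) measured apoptosis after an 18-hour, 37 degrees C exposure of HEK293 cells (500 cells/well) to compounds in 11 points.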

[7] = HEK293 24hr Apoptosis Induction qHTS against the NCATS CANVASS Library (AID 1347359)
Summary of the method: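 HEK293 cells, 500 per well, exposed to an 11-point compound series for 24 hours at 37 degrees C. Caspase 3/7 activity read by Caspase-Glo luminescence (DEVD substrate) after 15 min at room temperature.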

[8] = HEK293 12hr Apoptosis Induction qHTS against the NCATS CANVASS Library (AID 1347361)
Summary of the method: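 HEK293 cells (500/well, DMEM + 10% FBS) were exposed to natural products across an 11-point series for 12 hours at 37 degrees C. Caspase-3/7 activity was then measured with DEVD luciferase luminescence after 15 min at room temperature.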

[9] = biological target: Luciferin 4-monooxygenase (Photinus pyralis) (UniProt P08659); assay: Firefly luciferase counterscreen qHTS: Assay Interference Panel against the NCATS CANVASS Library (AID 1347363); note: series mostly up to about 57 µM
Chain of Luciferin 4-monooxygenase (Photinus pyralis) (P08659 whole entry, looked up): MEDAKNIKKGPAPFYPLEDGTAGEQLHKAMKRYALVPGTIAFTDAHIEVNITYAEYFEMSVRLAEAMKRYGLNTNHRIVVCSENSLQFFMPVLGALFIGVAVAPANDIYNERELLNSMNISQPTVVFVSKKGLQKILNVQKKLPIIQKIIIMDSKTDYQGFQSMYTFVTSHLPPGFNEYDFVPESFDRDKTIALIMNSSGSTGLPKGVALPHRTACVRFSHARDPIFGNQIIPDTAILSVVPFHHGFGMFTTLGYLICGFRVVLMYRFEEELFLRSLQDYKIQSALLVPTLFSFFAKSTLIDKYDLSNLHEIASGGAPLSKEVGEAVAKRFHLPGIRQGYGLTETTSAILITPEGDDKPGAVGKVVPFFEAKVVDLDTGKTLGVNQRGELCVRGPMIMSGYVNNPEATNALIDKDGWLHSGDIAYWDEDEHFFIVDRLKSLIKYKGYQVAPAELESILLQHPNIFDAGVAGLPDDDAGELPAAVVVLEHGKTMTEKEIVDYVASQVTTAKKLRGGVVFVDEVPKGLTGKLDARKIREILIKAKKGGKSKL
Summary of the method: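 Purified P. pyralis luciferase (0.04 ug/mL, 4x reagent) added to Tris-acetate buffer with 0.013 mM D-luciferin, 0.013 mM ATP and 13.3 mM Mg-acetate; compounds preincubated 15 min, then luminescence read after 5 min, RT.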

[10] = KB-3-1 Cancer Cell Toxicity qHTS against the NCATS CANVASS Library (AID 1347366); note: nearly all actives have a fitted effect of over 75% in size; note: potency is the fitted concentration of half-maximal effect
Summary of the method: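 CellTiter-Glo luminescence measured viability after 72 h at 37C. KB-3-1 cells were seeded at 500 per well in DMEM/10% FBS.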

[11] = qHTS for ATAD5 Agonist screened against the NCATS CANVASS Library (AID 1347367);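 note: luciferase reporter driven by ATAD5 which rises upon DNA damage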
Summary of the method: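 Genotoxicity via ATAD5-luciferase luminescence after 16 h compound exposure (11-point series) at 37C in HEK293T-ATAD5 cells. CellTiter-Fluor viability read precedes the luminescence read; MMS serves as positive control.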

[12] = MCF7 Cancer Cell Toxicity qHTS against the NCATS CANVASS Library (AID 1347369)
Summary of the method: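 Cytotoxicity was measured as CellTiterGlo luminescence (ATP) after 72 h at 37 °C. The cells were MCF7 at 500 per well, with an 11-point compound concentration series.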

[13] = qHTS for ATAD5 Antagonist screened against the NCATS CANVASS Library (AID 1347370); note: nearly all actives have a fitted effect of over 65% in size; note: potency is the fitted concentration of half-maximal effect
Summary of the method: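 HEK293T-ATAD5 luc reporter, 2000 cells/well; 5hr attach; cpd + 10 uM 5-FUrd; 16hr 37C, 5% CO2. Readouts: CellTiter-Fluor fluorescence (1hr), then Amplite luciferase luminescence (30min RT).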

[14] = J3T Cancer Cell Toxicity qHTS against the NCATS CANVASS Library (AID 1347371); note: potency is the fitted concentration of half-maximal effect
Summary of the method: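 Dog glioma J3T, 500 cells/well; cpd 11-pt qHTS; 72 hr, 37C/5% CO2; CellTiterGlo ATP luminescence readout.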

[15] = biological target: Nuclear receptor subfamily 1 group I member 3 (Homo sapiens) (UniProt Q14994); assay: qHTS for Constitutive Androstane Receptor (CAR) Agonist screened against the NCATS CANVASS Library (AID 1347373);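 note: every well also contained 1.5 µM PK11195 alongside the test compound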
Chain of Nuclear receptor subfamily 1 group I member 3 (Homo sapiens) (Q14994 whole entry, looked up): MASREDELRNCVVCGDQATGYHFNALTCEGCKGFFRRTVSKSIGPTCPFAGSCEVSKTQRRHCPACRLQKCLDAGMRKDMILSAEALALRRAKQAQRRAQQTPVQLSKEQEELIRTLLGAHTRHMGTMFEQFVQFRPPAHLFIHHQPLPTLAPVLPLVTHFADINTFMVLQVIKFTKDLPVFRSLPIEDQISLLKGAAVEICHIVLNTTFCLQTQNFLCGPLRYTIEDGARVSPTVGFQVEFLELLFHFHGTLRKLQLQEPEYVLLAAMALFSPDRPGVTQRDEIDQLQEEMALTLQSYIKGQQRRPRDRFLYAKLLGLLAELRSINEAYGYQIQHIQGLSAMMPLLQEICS
Summary of the method: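 Luciferase read-out (ONE-Glo, 30 min RT) of CYP2B6-2.2kb promoter activity in double-stable HepG2-hCAR cells after 24hr compound exposure with 1.5uM PK11195 present; viability measured first by CellTiter-Fluor.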

[16] = 10-beta competent E. coli microbial cell viability qHTS against the NCATS CANVASS Library (AID 1347376); note: series mostly up to about 46 µM
Summary of the method: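 Luminescence from BacTiter-Glo ATP detection served as the viability read-out; bacteria (0.2 OD) had been incubated overnight at 37C with pin-transferred compounds at 11 concentrations.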

[17] = Inflammasome Signaling qHTS Counterscreen: IL-1-beta AlphaLISA counterscreen against the NCATS CANVASS Library (AID 1347381);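 note: cell-free check with purified IL-1β in medium and no THP-1 cells; series mostly up to about 57 µM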
Summary of the method: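 Here, no cellular stimulation occurs; compounds in an 11-point series meet 4 pg purified IL-1-beta directly. Bead-based AlphaLISA detection follows (1 h acceptor/antibody, then 30 min donor, dark, room temperature), with excitation at 680 nm.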

[18] = Vero-766 cells viability qHTS against the NCATS CANVASS Library: Counterscreen for Zika virus inhibition assay (AID 1347394); note: series mostly up to about 46 µM; nearly all actives have a fitted effect of over 60% in size
Summary of the method: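 CellTiter Glo luminescence measured cytotoxicity after 72 h at 37C in uninfected Vero 766 cells, plated at 1000 cells/well. Compounds were applied in an 11-point series. Wells without cells defined 100% inhibition.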

[19] = Viability qHTS for inhibitors of the SERCaMP assay screened against the NCATS CANVASS Library (AID 1347400); note: nearly all actives have a fitted effect of over 70% in size; note: potency is the fitted concentration of half-maximal effect
Summary of the method: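 CellTiter-Glo luminescence readout after 48 h compound exposure (11-pnt qHTS series) of SH-SY5Y-GLuc SERCaMP MJH297 cells seeded at 1000 cells/well; bortezomib positive control.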

[20] = qHTS for Inflammasome Signaling Inhibitors: IL-1-beta AlphaLISA screen against the NCATS CANVASS Library (AID 1347379);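 note: human THP-1 cells primed with LPS then triggered with ATP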;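 for Potency: secreted IL-1B measured as AlphaLISA emission at 615 nm; potency is the fitted concentration of half-maximal effect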
Summary of the method: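 THP-1, 1 hr compound pre-incubation, then LPS 250 ng/mL + ATP 1.25 mM (final); 16 hr total with compound; IL-1B AlphaLISA, ex 680/em 615 nm; 11-point qHTS, up to 57.5 uM final.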

Measured: Potency

C[C@@H]1O[C@@H](Oc2c(-c3ccc(O)cc3)oc3cc(O)cc(O)c3c2=O)[C@H](O)[C@H](O)[C@H]1O
active: [1] 44 µM
not listed: [20]
inactive: all other assays above

CN1C(=O)C2C(N=CN2C)N(C)C1=O (stereo not given)
not listed: [3]
inactive: all other assays above

CC12C[C@]3(O)O[C@@H](O1)[C@]1(COC(=O)c4ccccc4)[C@@H]3CC21OC1OC(CO)C(O)C(O)C1O (stereo not given in full)
inactive: all assays above

O=C1CC(c2cc(O)cc(O)c2)Oc2cc(O)ccc21 (stereo not given)
active: [1] 34.9 µM
not listed: [19]
inactive: all other assays above

Cc1cc(O)cc2oc(C[C@H](C)O)cc(=O)c12
active: [1] 44 µM
inactive: all other assays above

C=C1/C=C\C(CCC)=C\c2csc(n2)C(C)NC(=O)C[C@@]2(CC(=O)O)CCC(=C)[C@H](C1)S2 (stereo not given in full)
active: [1] 2.77 µM
inactive: all other assays above

C[C@@H]1O[C@@H](O[C@@H]2[C@@H](O)[C@H](O[C@@H]3[C@@H](O)[C@@H](O)C(O[C@H]4[C@H](OC(=O)[C@]56CCC(C)(C)C[C@H]5C5=CCC7[C@@]8(C)C[C@H](O)[C@H](O[C@@H]9C[C@H](CO)[C@@H](O)[C@H](O)[C@H]9O)[C@@](C)(CO)C8[C@H](O)C[C@@]7(C)[C@]5(C)CC6)OC[C@H](O)[C@@H]4O)O[C@H]3C)OC[C@H]2O)[C@H](O)[C@H](O)[C@H]1O (stereo not given in full)
active: [1] 24.3 µM
inactive: all other assays above

C/C1=C/[C@@H](C)[C@H](O)C/C=C/CC/C=C/C(=O)O[C@@H]1[C@H](C)C(=O)/C=C/CC1CC(=O)NC(=O)C1
active: [1] 44 µM | [2] 13.3 µM | [3] 21.1 µM | [10] 13.2 µM | [13] 16.6 µM | [14] 16.6 µM | [20] 13.7 µM | [19] 38.1 µM
not listed: [4] | [8]
inactive: all other assays above

Source: PubChem BioAssay (NCATS)
